Hits are enriched below; roughly 3.3% of the tested compounds scored in any of these assays.
ERa coact pot: enhancers of ERα–SRC-1 coactivator binding, primary screen, biochemical, TR-FRET, ERα LBD, low estradiol. Estrogen receptor (Homo sapiens), P03372. TR-FRET ERalpha-LBD/SRC-Cy5 coactivator binding, 2 h; 100 = basal binding, no effect. coactivator binding (% of control), % at 25.6 µM. 1.3% of 86,000 active. AID 639, 2007; in the data active means activity above about 200%;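 further: binding measured in presence of low estradiol as agonist stimulus; 0% = peptide alone without receptor and 100% = receptor with peptide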
ERb SRC1 inh: inhibitors of ERβ-SRC1 coactivator interaction, primary screen, biochemical, TR-FRET, ERβ LBD, SRC-1 peptide | TR-FRET ER-beta LBD / SRC1-Cy5 peptide binding; receptor agonist-loaded with 1 µM estradiol | inhibition, % at 25.6 µM | 1.3% of 86,000 active;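 active means compounds whose percent inhibition of the receptor-coactivator binding signal exceeds about 50% in the single-dose screen, limit read from the data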;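 further: 0% = receptor plus peptide wells without compound and 100% = peptide-only wells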
FAK inh: FAK kinase inhibitors, primary screen, biochemical. 0.84% of 97,000 active. AID 727, 2007. inhibition, %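 (tested at 7 µM)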. biochemical FAK kinase activity assay;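 further: 0% = DMSO and 100% = reference compound high control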
ERa coact inh: ERα–SRC-1 coactivator interaction inhibitors, primary screen, biochemical, TR-FRET, ERα LBD, estradiol-bound; Estrogen receptor (Homo sapiens), P03372; TR-FRET ER-alpha LBD / SRC-1 peptide; inhibition, % at 25.6 µM; 1.7% of 86,000 active; AID 629, 2007; in the data active means inhibition above about 50%;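 further: 0% = receptor plus peptide control and 100% = peptide only without receptor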
Smad3 inh: Smad3/FoxH1 peptide binding inhibitors, primary screen, biochemical, TR-FRET; Mothers against decapentaplegic homolog 3 (Homo sapiens), P84022; TR-FRET Smad3/Dy647-FoxH1 peptide binding, europium anti-His; inhibition, % at 25 µM; 0.29% of 88,000 active; AID 630, 2007;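 active means compounds that reduce the energy-transfer binding signal between the protein and its labelled peptide by more than half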;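 further: 0% = Smad3 plus labelled peptide maximal FRET and 100% = peptide-only background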
FAK inh conf: FAK kinase inhibitors, retest, confirmation, biochemical | AID 794, 2007 | FAK kinase biochemical inhibition assay | inhibition, % at 7 µM | 28% of 750 active | shares compounds with FAK inh
The depositor's hits bear a star; nt = no result shown; [ ] = remark or other dose. Unless noted, no stated cut-off is given here; in the data, active means inhibition above about 19%; inactive means the rest.

SMILES | ERa coact pot | ERb SRC1 inh | FAK inh | ERa coact inh | Smad3 inh | FAK inh conf
Nc1ccc(N2CCCCCC2)cc1 | 15.6 | 93.3*[fluorescence artefact?] | 27.9* | 97.4*[fluorescence artefact?] | 7.8 | 12.3
COc1cccc(NC(=O)C2CCCN(S(=O)(=O)c3ccc(-n4cnnn4)cc3)C2)c1 (stereo not given) | 135.1 | -2.2 | nt | -5.7 | 2.3 | nt
Cc1cc(NC(=O)Cc2cccs2)no1 | 16.6 | 88.7*[fluorescence artefact?] | 40.0* | 96.8*[fluorescence artefact?] | 5.1 | 27.9*
CCC(C)n1cnc2c(c1=O)c1nc3ccccc3nc1n2-c1ccc2c(c1)OCCO2 (stereo not given) | 246.1* | 10.3 | 21.4* | 30.4 | 31.6 | 11.2
Cc1nnc2sc(-c3ccc(NC(=O)CSc4ccc(Cl)cc4)cc3)nn12 | 129.7 | 46.6 | 7.8 | 49.2 | -25.5 | nt
CC(CCN)(CCN)[N+](=O)[O-] | nt | nt | nt | nt | -12.8 | nt
Cc1ccc(Cl)cc1NC1=C/C(=N\S(=O)(=O)c2cccs2)c2ccccc2C1=O | nt | nt | 31.8* | nt | nt | 22.9*
CC1CCc2c(sc3nn[nH]c(=O)c23)C1 (stereo not given) | 82.1 | 3.6 | 25.6* | -4.4 | 1.6 | 7.3
O=c1oc2c3c4c(cc2s1)CCCN4CCC3 | 27.3 | 68.0*[fluorescence artefact?] | 20.1* | 72.2*[fluorescence artefact?] | 8.1 | 6.0
O=C(Cc1cn2ccsc2n1)OCc1ccccc1 | 118.5 | 0.4 | -1.9 | 4.4 | 2.6 | nt
O=C(NCc1ccco1)c1ccc(S(=O)(=O)N2CCOCC2)cc1 | 37.4 | 56.2*[fluorescence artefact?] | 10.6 | 70.0*[fluorescence artefact?] | -7.6 | nt
C[N+](C)(C)c1ncnc2c1ncn2[C@@H]1CCCCO1 | nt | nt | nt | nt | 7.6 | nt
COc1ccc(S(=O)(=O)Nc2cc(Sc3ncn[nH]3)c(O)c3ccccc23)cc1 | nt | nt | 45.5* | nt | nt | -1.9
COC(=O)C1=C(O)/C(=C\c2ccc(O)c(OC)c2)N=C1C | 97.9 | 43.8 | -1.5 | -8.4 | 11.6 | nt
N#Cc1nc(-c2cccs2)oc1NCc1ccccc1 | 120.4 | -20.4 | 22.3* | -11.9 | -2.9 | 10.6
O=C(N/N=C/C=C/c1ccc([N+](=O)[O-])cc1)c1cccs1 | nt | nt | 55.9* | nt | nt | 21.4*
O=C(O)c1cccc(N=Nc2c(S(=O)(=O)O)ccc3c2C(=O)c2ccccc2C3=O)c1O | nt | nt | nt | nt | -6.4 | nt
CCOC(=O)c1c(C)[nH]c2cc(Br)c(O)cc12 | 109.8 | -9.7 | nt | -0.6 | 1.0 | nt
CCC(=O)Nc1nnc(Sc2ccc(N(C)C)cc2)s1 | nt | nt | 20.6* | nt | nt | 1.5
O=C1c2ccccc2-c2ccc(N(Cc3ccc(Br)cc3)Cc3ccc(Br)cc3)cc21 | nt | nt | nt | nt | 4.2 | nt
O=C(Nc1cccc(-c2nc3ccccc3[nH]2)c1)c1cccc(NC(=O)c2ccco2)c1 | 192.5 | 68.5*[fluorescence artefact?] | 71.0* | 70.0*[fluorescence artefact?] | -5.3 | 61.7*
CCOC(=O)c1sc(C)c2c1NC1(CCCCCC1)NC2=O | 161.3 | -6.7 | 68.3* | -2.9 | -8.4 | 1.0
CCNc1nc(N)c(C(=O)c2ccc(Cl)s2)s1 | 98.2 | 8.9 | 19.3* | -21.8 | -2.2 | 4.3
Cc1n[nH]c(C)c1CCc1nc2c3ccccc3nc(SCC(N)=O)n2n1 | 106.7 | -16.6 | 0.1 | -8.5 | 1.7 | nt
COc1ccc2[nH]c(=O)c(CN(C3CCCCC3)C(c3nnnn3Cc3ccco3)C(C)C)cc2c1 (stereo not given) | 201.3* | 27.9 | 12.1 | 46.2 | 7.5 | nt
SMILES | ERa coact pot | ERb SRC1 inh | FAK inh | ERa coact inh | Smad3 inh | FAK inh conf
Cc1cc(/C=N/NC(=O)c2cccc([N+](=O)[O-])c2)c(C)n1-c1ccc(Cl)cc1Cl | nt | nt | 19.9* | nt | nt | 10.0
O=[N+]([O-])c1cccc(/C=C/c2nc3ccc([N+](=O)[O-])cc3[nH]2)c1 | nt | nt | 34.5* | nt | nt | 20.8*
Cc1ccc2[nH]c3c(NCc4ccco4)ncnc3c2c1 | 81.2 | 26.1 | 34.1* | 15.7 | -5.0 | 20.6*
Cc1cc(C)n2nc(C(=O)Nc3ccc4c(c3)OCO4)nc2n1 | 48.2 | 48.6 | 92.5* | 59.1*[fluorescence artefact?] | 6.9 | 2.7
CCOC(=O)CNC(=O)c1sc2ncnc(N3CCc4ccccc4C3)c2c1C | 110.1 | -0.2 | 42.4* | 3.6 | 1.4 | 33.5*
COc1ccc(S(=O)(=O)N(C)CC(=O)NCc2ccco2)cc1 | 85.6 | 7.0 | 2.2 | 7.1 | 7.4 | nt
Cc1cc(Cl)ccc1Nc1sc(C(=O)c2cc3cc(Cl)ccc3o2)c(N)c1C#N | nt | nt | nt | nt | 14.1 | nt
Cc1nn(-c2ccccc2)c(Cl)c1/C=N/Nc1ccc(S(=O)(=O)Nc2ccccc2C(=O)O)cc1[N+](=O)[O-] | 23.1 | 64.0* | 19.0* | 89.2* | 8.7 | 5.4
CC[C@H](C(=O)c1cccs1)C(O)(C(F)(F)F)C(F)(F)F | nt | nt | nt | nt | -4.5 | nt
CC1=C([N+](=O)[O-])C(c2ccccc2)C2=C(N1)c1ccccc1C2=O (stereo not given) | nt | nt | 24.9* | nt | nt | 14.6
O=C1C(c2ccnc3ccccc23)=C(O)c2ccccc21 | 309.1* | 38.2 | 31.3* | 32.0 | 19.2 | 26.6*
CN1c2ccccc2C(C)(C)C12C=Nc1c(ccc3ccccc13)O2 (stereo not given) | 90.0 | -18.9 | 32.2* | -7.5 | -1.7 | 2.5
CO[C@@H]1/C=C\O[C@@]2(C)Oc3c(C)c(O)c4c(c3C2=O)C(=N[C@H]2CC[C@H](O)O[C@@H]2C)C=C(NC(=O)/C(C)=C\C(=O)[C@@H]2C[C@H]2[C@@H](O)[C@H](C)[C@@H](O)[C@H](C)[C@H](OC(C)=O)[C@@H]1C)C4=O | nt | nt | nt | nt | 9.3 | nt
O=C(COc1ncnc2scc(-c3ccc(F)cc3)c12)NCc1ccco1 | 93.3 | 1.6 | -1.8 | -1.1 | 5.3 | nt
Cc1ccc(NC(=O)Cn2cncc2-c2ccc([N+](=O)[O-])cc2)cc1C | nt | nt | 24.4* | nt | nt | 9.2
COc1ccc(OCC(=O)N/N=C/c2ccc(O[C@@H]3O[C@H](CO)[C@@H](O)[C@H](O)[C@H]3O)cc2)cc1 | nt | nt | 1.7 | nt | nt | nt
CCN(CC)S(=O)(=O)c1ccc(C(=O)NCc2ccc3c(c2)cc(C)n3C)cc1 | 141.1 | -6.8 | 6.6 | -1.1 | 3.5 | nt
